Results: PubChem BioAssay AID504773 (Broad Institute, 2011)
Entries with a potency or affinity are not part of this list. The source made the active and inactive calls.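 How the source made its calls: active means polarization signal falls with dose and the fitted half-maximal concentration is at or below ten times the sample's top valid dose; inconclusive means flat curve at 30 to 70% inhibition, or poor fit; inactive means signal rises, flat within 30%, or potency beyond limit.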

The compounds below were run against Golgi-associated PDZ and coiled-coil motif-containing protein (Homo sapiens) (UniProt Q9HD26) (assay: potency against CAL PDZ-peptide interaction – biochemical, fluorescence polarization, Cerulean-tagged CAL PDZ, cherry-picks, dose response (AID 504773)). Conditions: CAL PDZ-peptide binding, 1 h; series mostly up to 50 µM.
With `COc1cc(/C=C2\C(=O)NC(=O)N(c3ccccc3)C2=O)c([N+](=O)[O-])cc1OC` the outcome was “inactive”. In the case of `c1ccc2[nH]c(CCNC3CCCCC3)nc2c1`, the outcome is reported as “inactive”. With `COc1cc(C)cc(CN2CC=C(c3ccccc3)CC2)c1O` the outcome was “inactive”. For `CC(C)CN1CCN(Cc2cccc3c2OCO3)CC1CCO` (stereo unspecified), the outcome was “inactive”. With `O=C(c1ccc(F)cc1Cl)N1CCC2(CC1)OCCO2` the outcome was “inactive”. `O=C1CN=C(c2ccccc2)c2oc3ccc(Br)cc3c2N1` was tested, and the outcome was “inactive”. In the case of `Cn1c(=O)c2c(nc(-c3ccc(N(CCCl)CCCl)cc3)n2C)n(C)c1=O`, the outcome is reported as “inactive”. With `O=c1[nH]c(CN2CC=C(c3ccccc3)CC2)nc2scc(-c3ccccc3)c12` the outcome was “inactive”. `Cc1cc(C)c(C(=O)N2CCC3(CC2)OCCO3)c(C)c1` was tested, and the outcome was “inactive”. `COc1ccc(CNCCc2c[nH]c3ccccc23)c(OC)c1OC` was tested, and the outcome was “inactive”. For `CSC1=NP(=S)(SC)N2CCCC2=C1C#N` (stereo unspecified), the outcome was “inactive”.
